Source: PubChem BioAssay
Potency and affinity values are given separately. Results filed as inconclusive are left out. Calls of active or inactive are those of the source. Unless noted, how the calls were made is not given here.

Experiments:
[1] = RMG-1 ovarian cancer cell viability loss – cherry-pick, dose response (AID 687029;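 active means signal drop whose fitted half-maximal concentration is at most twice the top valid dose, in every test run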;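 further: cells exposed to compound for 96 hours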)
[2] = IOSE-T80 viability loss, PAX8-independent line – cell-based, cherry-pick, selectivity assay for PAX8 inhibitor project, dose response (AID 687032;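 active means fitted half-maximal concentration for viability loss no higher than twice the top valid dose, in every repeat run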;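 further: cells exposed to compound for 96 h before reading; 0% = neutral control wells and -100% = 2 µM mitoxantrone kill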)
[3] = CMV-driven luciferase expression suppression in HEK293 – cell-based, luminescence, dry powder, counter-screen for Pax8 inhibitor project, dose response (AID 743020;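 active means signal-lowering compounds whose fitted half-maximal concentration is at or below twice the top tested dose in every run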;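 further: HEK293 cells stably expressing the CMV luciferase reporter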)
[4] = general cell-killing toxicity readout – plate reader, dry powder samples, cytotoxicity control for PAX8 inhibitor project, dose response (AID 743021)
[5] = IGROV1 cell killing – plate reader, dry powder samples, PAX8 inhibitor project, dose response (AID 743043);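 further: more negative means fewer viable cells or more cytotoxicity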
[6] = OVCAR-3 cell viability loss – plate reader, dry powder samples, PAX8 inhibitor project, dose response (AID 743044); conditions: max activity: at 35 µM, stronger effect = lower value unless noted
[7] = toxicity toward immortalized ovarian surface epithelium – cell-based, plate reader, dry powder samples, cytotoxicity control for PAX8 inhibitor project, dose response (AID 743045);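 further: 0% = neutral control median and -100% = positive control median; more negative values mean more cell killing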
[8] = A2780 cell killing – plate reader, dry powder samples, cytotoxicity control, dose response (AID 743046);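 further: 0% = neutral control wells and -100% = cytotoxic reference compound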
[9] = OVCAR8 cell viability loss – plate reader, dry powder samples, PAX8 project, dose response (AID 743197)

Measured: max activity

Cc1ccc(S(=O)(=O)N(C)C[C@H]2Oc3ccc(NC(=O)Cc4ccccc4)cc3C(=O)N([C@H](C)CO)C[C@@H]2C)cc1
inactive: [1] | [2] | [3] | [4] | [5] | [6] 7.17% [at 8 µM, stronger effect = lower value] | [7] | [8] | [9]

O=C(C[C@@H]1CC[C@@H]2[C@H](COC[C@H](O)CN2S(=O)(=O)c2cccc(Cl)c2)O1)Nc1ccc(-c2ccccc2)cc1
inactive: [1] | [2] | [3] | [4] | [5] | [6] -18.5% | [7] | [8] | [9]

C[C@@H]1CCCCO[C@H](CN(C)C(=O)NC2CCCCC2)[C@@H](C)CN([C@@H](C)CO)C(=O)c2cc(NC(=O)Nc3ccc(C(F)(F)F)cc3)ccc2O1
inactive: [1] | [2] | [3] | [4] | [5] | [6] 18.6% [at 2.1 µM, stronger effect = lower value] | [7] | [8] | [9]

C[C@@H]1CN([C@H](C)CO)C(=O)Cc2cc(NC(=O)Nc3ccc(F)cc3)ccc2O[C@@H]1CN(C)Cc1ccc(Cl)c(Cl)c1
inactive: [1] | [2] | [3] | [4] | [5] | [6] 27.5% | [7] | [8] | [9]

CNC[C@@H]1Oc2cc(C#CC3CCCCC3)ccc2S(=O)(=O)N([C@@H](C)CO)C[C@@H]1C
inactive: [1] | [2] | [3] | [4] | [5] | [6] 17.9% [at 0.26 µM, stronger effect = lower value] | [7] | [8] | [9]

C[C@@H]1CCCCO[C@H](CN(C)Cc2ccc(C(F)(F)F)cc2)[C@@H](C)CN([C@@H](C)CO)C(=O)c2cc(NS(=O)(=O)c3cccs3)ccc2O1
inactive: [1] | [2] | [3] | [4] | [5] | [6] -7.27% [at 0.5 µM, stronger effect = lower value] | [7] | [8] | [9]

O=S(=O)(c1ccc(F)cc1)N1C[C@H]2[C@@H](c3ccccc31)[C@H](CO)N2Cc1ccccc1Cl
inactive: [1] | [2] | [3] | [4] | [5] | [6] 16.9% | [7] | [8] | [9]

C[C@H](CO)N1C[C@H](C)[C@H](CN(C)C(=O)NC2CCCCC2)Oc2cc(C#Cc3cccc(F)c3)ccc2S1(=O)=O
inactive: [1] | [2] | [3] | [4] | [5] | [6] 16.5% [at 0.5 µM, stronger effect = lower value] | [7] | [8] | [9]

C[C@@H]1CN([C@@H](C)CO)C(=O)c2cc(N(C)C)ccc2O[C@@H]1CN(C)Cc1ccc(Oc2ccccc2)cc1
inactive: [1] | [2] | [3] | [4] | [5] | [6] -18.3% | [7] | [8] | [9]

C[C@H]1CCCCO[C@@H](CN(C)C)[C@@H](C)CN([C@@H](C)CO)C(=O)c2cc(NC(=O)Nc3ccc(C(F)(F)F)cc3)ccc2O1
inactive: [1] | [2] | [3] | [4] | [5] | [6] -16.2% [at 8 µM, stronger effect = lower value] | [7] | [8] | [9]

C[C@H](CO)N1C[C@H](C)[C@H](CN(C)Cc2ccc(Cl)c(Cl)c2)OCCCC[C@H](C)Oc2ccc(NC(=O)NC3CCCCC3)cc2C1=O
inactive: [1] | [2] | [3] | [4] | [5] | [6] -2.95% | [7] | [8] | [9]

Cc1ccc(S(=O)(=O)Nc2ccc3c(c2)C(=O)N([C@@H](C)CO)C[C@@H](C)[C@H](CN(C)Cc2ccc(Cl)c(Cl)c2)OCCCC[C@@H](C)O3)cc1
inactive: [1] | [2] | [3] | [4] | [5] | [6] -18.1% [at 4.2 µM, stronger effect = lower value] | [7] | [8] | [9]

C[C@@H]1CCCCO[C@@H](CN(C)Cc2ccccc2)[C@@H](C)CN([C@H](C)CO)C(=O)c2cc(NC(=O)Nc3ccc(C(F)(F)F)cc3)ccc2O1
inactive: [1] | [2] | [3] | [4] | [5] | [6] -13.2% | [7] | [8] | [9]

C[C@@H]1CN([C@@H](C)CO)C(=O)c2cc(NC(=O)NC3CCCCC3)ccc2O[C@@H](C)CCCCO[C@H]1CN(C)Cc1ccc(C(F)(F)F)cc1
inactive: [1] | [2] | [3] | [4] | [5] | [6] -25.9% | [7] | [8] | [9]

C[C@@H]1CCCCO[C@H](CN(C)Cc2ccc(Cl)c(Cl)c2)[C@@H](C)CN([C@@H](C)CO)C(=O)c2cc(NS(=O)(=O)c3ccc(Cl)cc3)ccc2O1
inactive: [1] | [2] | [3] | [4] | [5] | [6] -6.91% [at 4.2 µM, stronger effect = lower value] | [7] | [8] | [9]

Cc1ccc(S(=O)(=O)Nc2ccc3c(c2)C(=O)N([C@@H](C)CO)C[C@@H](C)[C@@H](CN(C)Cc2ccc(C(F)(F)F)cc2)OCCCC[C@H](C)O3)cc1
inactive: [1] | [2] | [3] | [4] | [5] | [6] -14.9% [at 2.1 µM, stronger effect = lower value] | [7] | [8] | [9]

C[C@@H]1CN([C@H](C)CO)C(=O)c2cc(NC(=O)Nc3ccccc3)ccc2O[C@@H](C)CCCCO[C@H]1CN(C)Cc1ccc(Cl)c(Cl)c1
inactive: [1] | [2] | [3] | [4] | [5] | [6] -19.3% | [7] | [8] | [9]

C[C@@H]1CN([C@@H](C)CO)C(=O)Cc2cc(NC(=O)Nc3ccc(F)cc3)ccc2O[C@H]1CN(C)CC1CCCCC1
inactive: [1] | [2] | [3] | [4] | [5] | [6] 14.9% [at 2.1 µM, stronger effect = lower value] | [7] | [8] | [9]

C[C@@H]1CCCCO[C@H](CN(C)C(=O)C2CCCCC2)[C@@H](C)CN([C@@H](C)CO)C(=O)c2cc(NC(=O)Nc3ccccc3)ccc2O1
inactive: [1] | [2] | [3] | [4] | [5] | [6] 37.9% [at 1 µM, stronger effect = lower value] | [7] | [8] | [9]

Cc1ccc(S(=O)(=O)Nc2ccc3c(c2)C(=O)N([C@@H](C)CO)C[C@@H](C)[C@@H](CN(C)Cc2ccc(Cl)c(Cl)c2)OCCCC[C@@H](C)O3)cc1
inactive: [1] | [2] | [3] | [4] | [5] | [6] -8.95% | [7] | [8] | [9]

C[C@H](CO)N1C[C@H](C)[C@@H](CN(C)Cc2ccc(-c3ccccc3)cc2)Oc2ccc(NC(=O)Cc3ccccc3)cc2CC1=O
inactive: [1] | [2] | [3] | [4] | [5] | [6] -13.7% [at 0.5 µM, stronger effect = lower value] | [7] | [8] | [9]

C[C@H](CO)N1C[C@H](C)[C@H](CN(C)C(=O)NC2CCCCC2)OCCCC[C@H](C)Oc2ccc(NC(=O)Nc3ccc(C(F)(F)F)cc3)cc2C1=O
inactive: [1] | [2] | [3] | [4] | [5] | [6] 11.8% [at 2.1 µM, stronger effect = lower value] | [7] | [8] | [9]

C[C@@H]1CN([C@@H](C)CO)C(=O)c2ccccc2-c2ccccc2CO[C@@H]1CN(C)Cc1ccc2c(c1)OCCN2C
inactive: [1] | [2] | [3] | [4] | [5] | [6] 3.55% | [7] | [8] | [9]

COc1ccc(NC(=O)Nc2ccc3c(c2)C(=O)N([C@@H](C)CO)C[C@@H](C)[C@@H](CN(C)Cc2ccc(C(F)(F)F)cc2)OCCCC[C@@H](C)O3)cc1
inactive: [1] | [2] | [3] | [4] | [5] | [6] -11.3% | [7] | [8] | [9]

C[C@H]1CN([C@@H](C)CO)C(=O)Cc2cc(NC(=O)Nc3ccc(C(F)(F)F)cc3)ccc2O[C@H]1CN(C)C(=O)NC1CCCCC1
inactive: [1] | [2] | [3] | [4] | [5] | [6] 30.7% [at 1.1 µM, stronger effect = lower value] | [7] | [8] | [9]

O=C(C[C@@H]1C[C@H]2c3cc(NC(=O)Nc4ccc(C(F)(F)F)cc4)ccc3O[C@H]2[C@H](CO)O1)NCCc1ccccc1
inactive: [1] | [2] | [3] | [4] | [5] | [6] 13% | [7] | [8] | [9]

O=C(c1ccc(F)cc1)N1C[C@@H]2N[C@H](C1)C2c1ccc(-c2ccc(F)cc2)cc1 (stereo partly specified)
inactive: [1] | [2] | [3] | [4] | [5] | [6] -17.2% [at 4.2 µM, stronger effect = lower value] | [7] | [8] | [9]

CN1C[C@@H]2[C@H](c3ccccc31)[C@H](CO)N2Cc1ccccc1Cl
inactive: [1] | [2] | [3] | [4] | [5] | [6] 22.5% | [7] | [8] | [9]

O=C(C[C@H]1CC[C@@H]2[C@H](COC[C@@H](O)CN2Cc2ccc(F)cc2)O1)NCc1ccccc1Cl
inactive: [1] | [2] | [3] | [4] | [5] | [6] 64.7% | [7] | [8] | [9]
